“And” between values parts separate entries of the source, which are not always exact repeats. Equal values may be shown once. Where a structure was tested more than once in an assay, its records may differ in their call. The source made the active and inactive calls. Rule for the calls: active = hit-call score of the fitted dose curve at least 0.9, where 1 is the maximum; inactive = score below 0.9.

What is called AC50 is the midpoint of the concentration-response curve, whichever way the signal moves.

Chain of Cellular tumor antigen p53 (Homo sapiens) (P04637 whole entry, looked up): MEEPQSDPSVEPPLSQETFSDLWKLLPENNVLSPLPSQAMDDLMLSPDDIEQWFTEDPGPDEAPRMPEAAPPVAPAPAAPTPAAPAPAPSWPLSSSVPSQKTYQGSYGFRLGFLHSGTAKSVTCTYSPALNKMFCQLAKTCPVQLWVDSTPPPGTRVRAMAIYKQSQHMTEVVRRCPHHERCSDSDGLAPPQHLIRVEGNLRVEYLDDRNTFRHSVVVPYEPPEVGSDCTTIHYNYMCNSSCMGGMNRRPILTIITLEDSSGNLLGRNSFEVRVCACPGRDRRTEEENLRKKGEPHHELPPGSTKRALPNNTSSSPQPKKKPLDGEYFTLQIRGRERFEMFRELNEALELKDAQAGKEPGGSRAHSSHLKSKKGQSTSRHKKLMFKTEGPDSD

One assay addresses Cellular tumor antigen p53 (Homo sapiens) (UniProt P04637). Briefly: ATG_p53_CIS: Attagene CIS-FACTORIAL HepG2 Assay for human p53 Transcription Factor (AID 2282994). The conditions noted are these: HepG2 p53 cis-element reporter, Attagene mRNA; actives raise or lower the signal. A digest of the protocol: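 Multiplexed reporter mRNA assay in human HepG2 liver cells; cis-regulated units report endogenous factor activity. Values come from bidirectional curve fitting against DMSO negative control after 24 h treatment.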
With `C#C[C@]1(O)CC[C@H]2[C@@H]3CCC4=CC(=O)CC[C@@H]4[C@H]3CC[C@@]21CC`, the result was inactive.
For `CCCN(CCC)c1c([N+](=O)[O-])cc(C(F)(F)F)c(N)c1[N+](=O)[O-]`, the compound was classed as inactive.
For `COC(=O)c1ccc(CNS(C)(=O)=O)cc1S(=O)(=O)NC(=O)Nc1nc(OC)cc(OC)n1`, the result was inactive.
`CCSC(=O)N(CC(C)C)CC(C)C`: the compound was classed as inactive.
The same measure, in the same setting: in the case of `CCCOC(=O)c1ccc(C(=O)OCCC)nc1` it was “inactive”; in that of `COC(=O)c1ccccc1S(=O)(=O)NC(=O)Nc1nc(OC(F)F)cc(OC(F)F)n1`, “inactive”; in that of `CCCCOC(=O)C(C)Oc1ccc(Oc2ccc(C(F)(F)F)cn2)cc1` (stereo not drawn), “inactive”.
The same measure, in the same setting: the entry for `COc1nc(C)nc(NC(=O)NS(=O)(=O)c2ccccc2OCCCl)n1` is “inactive”; for `O=C(c1ccccc1)C1CCCCC1` it is “inactive”.
For `CC(=O)S[C@@H]1CC2=CC(=O)CC[C@]2(C)[C@H]2CC[C@@]3(C)[C@@H](CC[C@@]34CCC(=O)O4)[C@H]12`, the AC50 is 27.6 µM (active) [middle of 4 runs] and the compound was called inactive.

Read-out in a further assay: not listed separately
Kind of assay: BSK_3C_TissueFactor: BioMAP Diversity Plus: 3C Assay for Tissue Factor Biomarker Activity (AID 2282997). The following applies: BioMAP 3C HUVEC, tissue factor biomarker readout; actives raise or lower the signal. In a few lines: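 Dosing of human umbilical vein endothelial cells preceded a 24 h incubation. Tissue Factor was then read by ELISA, with increases and decreases both scored relative to DMSO controls.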
For `CCCCC(CC)CN1C(=O)C2C3C=CC(C3)C2C1=O` (stereo not drawn), the result was inactive.
On to `O=C(O)C1(C(=O)Nc2ccc(Cl)cc2Cl)CC1`, for which the result was inactive.
As for `COC(=O)c1ccccc1C(=O)O`, the outcome was inactive.
As to `O=C(Nc1ccc([N+](=O)[O-])cc1Cl)c1cc(Cl)ccc1O`, the result was inactive.
Regarding `COC(=O)c1cccc(C)c1S(=O)(=O)NC(=O)Nc1nc(OCC(F)(F)F)nc(N(C)C)n1`, the result was inactive.
Take `CCCCOC(=O)[C@@H](C)Oc1ccc(Oc2ccc(C(F)(F)F)cn2)cc1`: the outcome was inactive.
On to `CCOC(=O)C(C)Oc1ccc(Oc2nc3ccc(Cl)cc3o2)cc1` (stereo not drawn), for which the outcome was inactive.
Still for that read-out and setting: the entry for `COC(=O)c1c(Cl)nn(C)c1S(=O)(=O)NC(=O)Nc1nc(OC)cc(OC)n1` is “inactive”; for `C#C[C@]1(O)CC[C@H]2[C@@H]3CCC4=CC(=O)CC[C@@H]4[C@H]3CC[C@@]21CC` it is “inactive”; for `CCSC(=O)N(CC(C)C)CC(C)C` it is “inactive”.
Take `COC(=O)c1ccccc1S(=O)(=O)NC(=O)Nc1nc(OC(F)F)cc(OC(F)F)n1`: the result was inactive.
On to `CC(=O)S[C@@H]1CC2=CC(=O)CC[C@]2(C)[C@H]2CC[C@@]3(C)[C@@H](CC[C@@]34CCC(=O)O4)[C@H]12`, for which the AC50 is 16.1 µM (active).

Read-out in the next assay: not listed separately
Kind of assay: BSK_3C_uPAR: BioMAP Diversity Plus: 3C Assay for Urokinase-type plasminogen activator receptor (uPAR) Biomarker Activity (AID 2282998). The conditions noted are these: BioMAP 3C HUVEC, uPAR biomarker ELISA; actives raise or lower the signal. A digest of the protocol:
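A multiplexed primary-cell system built on human umbilical vein endothelium was used, with chemical present for 24 h before reading. Cell-surface uPAR was detected by ELISA; signal change in either direction counted against DMSO.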
In general terms: An ELISA detects its analyte on a solid surface through an enzyme-linked reagent.
Take `CCCCC(CC)CN1C(=O)C2C3C=CC(C3)C2C1=O` (stereo not drawn): the AC50 is 32.2 µM (active).
As for `O=C(O)C1(C(=O)Nc2ccc(Cl)cc2Cl)CC1`, the result was inactive.
As to `COC(=O)c1ccccc1C(=O)O`, the outcome was inactive.
As to `c1ccc(Nc2ccccc2)cc1`, the outcome was inactive.
Consider `CCOC(=O)NCCOc1ccc(Oc2ccccc2)cc1`, for which the AC50 is 30.4 µM (active).
For the compound `CC(C)(c1ccc(O)cc1)c1ccc(O)cc1`, the result was inactive.
In the case of `O=C(Nc1ccc([N+](=O)[O-])cc1Cl)c1cc(Cl)ccc1O`, the AC50 is 0.145 µM (active).
Consider `COC(=O)c1cccc(C)c1S(=O)(=O)NC(=O)Nc1nc(OCC(F)(F)F)nc(N(C)C)n1`, for which the result was inactive.
Consider `CCCCOC(=O)[C@@H](C)Oc1ccc(Oc2ccc(C(F)(F)F)cn2)cc1`, for which the result was inactive.
Consider `O=C(c1ccc(O)cc1O)c1ccc(O)cc1O`, for which the result was inactive.
With `CC(C)(C)[C@@H](O)[C@@H](Cc1ccc(Cl)cc1)n1cncn1`, the result was inactive.
The same measure, in the same setting: in the case of `c1ccc2[nH]c(-c3cscn3)nc2c1` it was “inactive”.
Regarding `CCOC(=O)C(C)Oc1ccc(Oc2nc3ccc(Cl)cc3o2)cc1` (stereo not drawn), the AC50 was 13 µM (active).
Take `CCC(C)OC(=O)N1CCCCC1CCO` (stereo not drawn): the result was inactive.
Turning to `N#CSCSc1nc2ccccc2s1`, the AC50 is 2.04 µM (active) and 6.26 µM (active).
As for `CCN(Cc1c(F)cccc1Cl)c1c([N+](=O)[O-])cc(C(F)(F)F)cc1[N+](=O)[O-]`, the AC50 was 12 µM (active).
On to `CC(C)CCCCCCc1ccc(O)cc1`, for which the AC50 is 9.68 µM (active).
As for `CCNc1nc(N)nc(Cl)n1`, the outcome was inactive.
Regarding `COC(=O)c1c(Cl)nn(C)c1S(=O)(=O)NC(=O)Nc1nc(OC)cc(OC)n1`, the outcome was inactive.
On the same count and under the same terms, in the case of `C[C@]12C[C@H](O)[C@H]3[C@@H](CCC4=CC(=O)CC[C@@]43C)[C@@H]1CC[C@@H]2C(=O)CO` it was “inactive”.
The same measure, in the same setting: the entry for `C#C[C@]1(O)CC[C@H]2[C@@H]3CCC4=CC(=O)CC[C@@H]4[C@H]3CC[C@@]21CC` is “inactive”.
For `CCCN(CCC)c1c([N+](=O)[O-])cc(C(F)(F)F)c(N)c1[N+](=O)[O-]`, the AC50 is 31.8 µM (active).
`COC(=O)c1ccc(CNS(C)(=O)=O)cc1S(=O)(=O)NC(=O)Nc1nc(OC)cc(OC)n1`: the outcome was inactive.
Turning to `CCSC(=O)N(CC(C)C)CC(C)C`, the result was inactive.
With `CCCOC(=O)c1ccc(C(=O)OCCC)nc1`, the result was inactive.
Take `COC(=O)c1ccccc1S(=O)(=O)NC(=O)Nc1nc(OC(F)F)cc(OC(F)F)n1`: the outcome was inactive.
The same measure, in the same setting: the entry for `CCCCOC(=O)C(C)Oc1ccc(Oc2ccc(C(F)(F)F)cn2)cc1` (stereo not drawn) is “inactive”.
In the case of `COc1nc(C)nc(NC(=O)NS(=O)(=O)c2ccccc2OCCCl)n1`, the result was inactive.
In the case of `O=C(c1ccccc1)C1CCCCC1`, the outcome was inactive.
Turning to `CC(=O)S[C@@H]1CC2=CC(=O)CC[C@]2(C)[C@H]2CC[C@@]3(C)[C@@H](CC[C@@]34CCC(=O)O4)[C@H]12`, the AC50 is 27.8 µM (active).

The values are drawn from PubChem BioAssay (EPA / NIEHS).
